Measured values reported in PubChem BioAssay.

biological target: Voltage-gated potassium channel subunit beta-2 (Rattus norvegicus) (UniProt P62483); assay: KvBeta positive modulators, primary screen, biochemical, NADPH fluorescence (AID 623); details: Recombinant KvBeta, NADPH fluorescence decrease slope, 10 min; at 10 µM; hits give low values;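 further: fluorescence intensity change per second fitted from 20 to 320 s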
Sequence (P62483 whole entry, looked up): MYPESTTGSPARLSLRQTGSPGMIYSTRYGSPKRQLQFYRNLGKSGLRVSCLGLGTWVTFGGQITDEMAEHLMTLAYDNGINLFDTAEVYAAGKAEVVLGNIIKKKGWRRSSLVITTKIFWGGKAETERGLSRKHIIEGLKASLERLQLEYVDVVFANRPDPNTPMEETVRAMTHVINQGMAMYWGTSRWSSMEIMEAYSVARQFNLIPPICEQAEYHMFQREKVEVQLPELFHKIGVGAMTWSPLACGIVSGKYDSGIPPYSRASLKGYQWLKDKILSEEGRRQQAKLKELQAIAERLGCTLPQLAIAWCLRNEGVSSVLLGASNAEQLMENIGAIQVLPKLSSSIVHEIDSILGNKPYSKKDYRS

NADPH fluorescence slope, inactive:
CC(C)Cn1c(=O)c(C(=O)Nc2ccccc2S(N)(=O)=O)c(O)c2ccccc21 -3.1e-05
O=C(CCN1CCc2ccccc2C1)Nc1ccc2c(c1)OCO2 -1.3e-05
CCN1C(=O)c2ccccc2S(=O)(=O)c2ccc(C(=O)NCc3cccnc3)cc21 -4.8e-05
O=C(O)CCc1ccc(-c2cccs2)o1 -0.00014
CCCCOCCCNC(=O)c1cccs1 -2.3e-05
O=C1CC(C2CCCO2)C(=O)N1Cc1ccccc1 (stereo unspecified) -3.7e-05
Cc1onc(-c2ccccc2)c1C(=O)Nc1ccc(S(=O)(=O)N2CCCCC2)cc1 -5.5e-06
O=C(CSc1nnc(-c2ccccc2)o1)N1CCN(c2ccccc2)CC1 -3.6e-05
CC1=C(C(=O)Nc2ccccc2)C(c2ccccn2)n2nc(CCCO)nc2N1 (stereo unspecified) -2.2e-05
COc1ccc(C(=O)CSc2nnc(C3CCCCC3)n2N)c(OC)c1 -2e-05
COc1cc(NC(=O)Cc2ccccc2OC)cc(OC)c1 -2e-05
COC(=O)CCC(=O)Nc1cccc(Br)c1 -0.000246
N#Cc1c(NC(NC(=O)c2ccco2)C(=O)c2ccccc2)sc2c1CCCC2 (stereo unspecified) 9.4e-06
O=C(COc1ccc2ccccc2c1)N1CCCC1 -1.8e-06
COc1ccccc1S(=O)(=O)Cc1ccc(C(=O)NCCN2CCCCCC2)o1 -3.5e-05
O=C1C2CC=CCC2C(=O)N1c1ccc(Cc2ccncc2)cc1 (stereo unspecified) 5.4e-05
